# Results published in PubChem BioAssay (NCATS).
# Records with an inconclusive call do not appear. Values without a mark were called inactive. Calls of active or inactive are those of the source. The call rests on the fitted dose curve; in most records, active means well fitted inhibition curve with a large enough effect; inconclusive means small, poorly fitted or top-dose-only effect; inactive means flat fitted curve, though single readings scatter.
# Experiment: Drug repurposing screens with cells derived from glioblastoma tumor samples (AID 1345199); further: nearly all actives have a fitted effect of over 40% in size
# Settings: GBM patient neurospheres viability, ATP luminescence, 48 h
# Method: CD133+ cells were isolated from GBM patient biopsies and cultured as neurospheres. Neurospheres from four patients were used to screen the NCATS pharmaceutical collection (NPC) library of approved drugs and bioactive compounds. […] The neurospheres were incubated with drugs for 48 hours in 1536-well format, then assayed with an ATP content cell viability assay. […] These hits were cherry picked to confirm activity in the four original GBM lines screened plus three other slower growing GMB lines (unable to yield enough cells for a full primary screen). Variable activities of the confirmed primary hits in the different GBM patient lines were observed. The patient line 206 responded to the greatest number of compounds and line 923 responded to the least amount of active compounds.
# [1] = at 45.9 µM (top of the series), tumour line B
# [2] = at 45.9 µM (top of the series), tumour line D
# [3] = at 46.1 µM (top of the series), tumour line C
# [4] = at 46 µM (top of the series), tumour line A
# On the % scale 0 is the no-effect control and ±100 the full control effect; potency means the concentration at half of the fitted maximal effect.
smiles,measurement,setting,value
COc1c(O)cc2c(c1O)[C@@H]1O[C@H](CO)[C@@H](O)[C@H](O)[C@H]1OC2=O,"activity, negative = cell killing","at 20 µM (top of the series), tumour line C",-10.5%
same,"activity, negative = cell killing","at 21.2 µM (top of the series), tumour line B",-10.4%
same,"activity, negative = cell killing","at 21.2 µM (top of the series), tumour line D",-25.7%
CCN(CCO)CCCC(C)Nc1ccnc2cc(Cl)ccc12 (configuration not stated),"activity, negative = cell killing",[1],-10.8%
same,"activity, negative = cell killing",[2],-19.9%
same,"activity, negative = cell killing",[3],3.19%
same,Potency,tumour line A,11.2 µM (active)
CCOC(=O)C1=C[C@@H](OC(CC)CC)[C@H](NC(C)=O)[C@@H](N)C1,"activity, negative = cell killing",[1],-10.4%
same,"activity, negative = cell killing",[2],-1.97%
same,"activity, negative = cell killing",[3],5.2%
Nc1ncn([C@H]2C[C@H](O)[C@@H](CO)O2)c(=O)n1,"activity, negative = cell killing",[1],-23%
same,"activity, negative = cell killing",[2],-5.51%
same,"activity, negative = cell killing",[4],-24.9%
same,"activity, negative = cell killing",[3],-19.7%
O=C(NCCO[N+](=O)[O-])c1cccnc1,"activity, negative = cell killing",[1],-0.47%
same,"activity, negative = cell killing",[2],-18.1%
same,"activity, negative = cell killing",[3],-10.1%
CS(=O)(=O)OCCCCOS(C)(=O)=O,"activity, negative = cell killing",[1],-4.65%
same,"activity, negative = cell killing",[2],-5.18%
same,"activity, negative = cell killing",[4],-16.3%
same,"activity, negative = cell killing",[3],-0.778%
O=C(NC(Cc1cc(=O)[nH]c2ccccc12)C(=O)O)c1ccc(Cl)cc1 (configuration not stated),"activity, negative = cell killing",[1],-5.33%
same,"activity, negative = cell killing",[2],4.89%
same,"activity, negative = cell killing",[4],-9.81%
same,"activity, negative = cell killing",[3],-15.5%
Cc1ncc([N+](=O)[O-])n1CC(C)O (configuration not stated),"activity, negative = cell killing",[1],-7.1%
same,"activity, negative = cell killing",[2],3.12%
same,"activity, negative = cell killing",[4],-20.2%
same,"activity, negative = cell killing",[3],-8.86%
Cc1cccc(C)c1OCC(=O)N[C@@H](Cc1ccccc1)[C@@H](O)C[C@H](Cc1ccccc1)NC(=O)[C@H](C(C)C)N1CCCNC1=O,"activity, negative = cell killing",[1],-15.7%
same,"activity, negative = cell killing",[2],-27.5%
same,"activity, negative = cell killing",[3],-29%
same,Potency,tumour line A,10 µM (active)
S=c1nc[nH]c2nc[nH]c12,"activity, negative = cell killing",[3],-28%
same,Potency,tumour line A,5.01 µM (active)
CN1CCC(=C2c3ccccc3CCc3sccc32)CC1,"activity, negative = cell killing",[3],4.48%
same,Potency,tumour line A,3.98 µM (active)
same,Potency,tumour line D,12.6 µM (active)
c1cnc2cc3c(cc2n1)C1CNCC3C1,"activity, negative = cell killing","at 99.2 µM (top of the series), tumour line C",7.09%
same,"activity, negative = cell killing","at 108 µM (top of the series), tumour line A",-15.8%
same,"activity, negative = cell killing","at 108 µM (top of the series), tumour line B",-8.07%
same,"activity, negative = cell killing","at 108 µM (top of the series), tumour line D",-25.1%
